Drawing on PubChem BioAssay, this text covers composite z-score and z-score for 14 molecules.

Activity calls are given as the source filed them.

The test system of test [1] is PRMT1 (protein arginine N-methyltransferase 1). The experiment in a line: small molecules binding arginine methyltransferase PRMT1 – biochemical, small-molecule microarray, 635 nm fluorescence, primary screen (AID 1088).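 Also: binding of Prmt1 protein to compounds spotted on small-molecule microarray slides.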 The following applies: higher = more signal.
Test [2] can be described thus: growth effects on S. cerevisiae YJM789 – YJM789 clinical isolate, OD600, 24 h, basal, primary screen (AID 1089).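 Also: growth of clinical yeast isolate S. cerevisiae YJM 789 seeded 1000 cells per well; test concentration not given here.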 The note with it: higher = more signal, called active from +8 up or from −8 down.
The nature of test [3]: S. pombe growth modifiers, basal conditions – strain 972, OD600, 24 h, no modulator, primary screen (AID 1090).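 Also: basal condition with compound alone and no growth modifier present; test concentration not given here.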 The following applies: S. pombe 972 growth, higher = more signal, called active from +8 up or from −8 down.
A short description of test [4]: budding yeast growth modifiers under rapamycin – strain BY4716, OD600, 96 h, primary screen (AID 1091). Also: test concentration not given here. The note with it: S. cerevisiae BY4716 + rapamycin, higher = more signal, called active from +8 up or from −8 down.
Test [5] has as its target Torsin-1A-interacting protein 2 (Homo sapiens) (UniProt Q8NFQ8). Nature of the test: small molecules binding lysate-expressed LULL1 – cell lysate, human LULL1 lysate, 635/667 nm fluorescence, primary screen (AID 1092).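 Also: probe is lysate of COS7 cells overexpressing human LULL1; score merges per-feature 667 nm fluorescence with signal-to-noise.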 The note with it: small-molecule microarray, hLULL1 lysate binding, 635 nm fluorescence; higher = more signal.
Test [6] in a line: optical density change of DRC41 E. coli – strain DRC41, OD650, 24 h, E. coli filamentation project, primary screen (AID 1093).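 Also: MC1000 strain lacking acrAB efflux and sulA so SOS filamentation is blocked; test concentration not given here.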 The following applies: E. coli DRC41 growth, higher = more signal, called active from +8 up or from −8 down.
Test [7] can be described thus: probe aLefty2 binding to arrayed compounds – biochemical, biotinylated probe, 635/667 nm fluorescence, primary screen (AID 1094).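 Also: score merges spot fluorescence near 667 nm with spot signal-to-noise ratio.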 The following applies: small-molecule microarray, higher = more signal.
For test [8], the system named is Noggin (protein binding on small-molecule microarray). Nature of the test: small molecules binding Noggin protein – biochemical, 635/667 nm fluorescence, primary screen (AID 1095).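 Also: score merges 667 nm feature fluorescence with signal to noise over triplicate slides.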 The note with it: 635 nm fluorescence, higher = more signal.
The target of test [9] is Neurogenic locus notch homolog protein 3 (Homo sapiens) (UniProt Q9UM47). Nature of the test: small molecules binding NOTCH3 protein – biochemical, 635/667 nm fluorescence, primary screen (AID 1096). The note with it: small-molecule microarray, 635 nm fluorescence, higher = more signal.
Test [10] is described as follows: probe aEGFR binding to arrayed compounds – biochemical, biotinylated probe, 635/667 nm fluorescence, primary screen (AID 1097).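 Also: probe is a biotinylated anti-EGFR antibody binding compounds printed on slides; score combines fluorescence near 667 nm and signal to noise of each spot.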 The note with it: small-molecule microarray, higher = more signal.

Sequence of Neurogenic locus notch homolog protein 3 (Homo sapiens) (Q9UM47 whole entry, looked up): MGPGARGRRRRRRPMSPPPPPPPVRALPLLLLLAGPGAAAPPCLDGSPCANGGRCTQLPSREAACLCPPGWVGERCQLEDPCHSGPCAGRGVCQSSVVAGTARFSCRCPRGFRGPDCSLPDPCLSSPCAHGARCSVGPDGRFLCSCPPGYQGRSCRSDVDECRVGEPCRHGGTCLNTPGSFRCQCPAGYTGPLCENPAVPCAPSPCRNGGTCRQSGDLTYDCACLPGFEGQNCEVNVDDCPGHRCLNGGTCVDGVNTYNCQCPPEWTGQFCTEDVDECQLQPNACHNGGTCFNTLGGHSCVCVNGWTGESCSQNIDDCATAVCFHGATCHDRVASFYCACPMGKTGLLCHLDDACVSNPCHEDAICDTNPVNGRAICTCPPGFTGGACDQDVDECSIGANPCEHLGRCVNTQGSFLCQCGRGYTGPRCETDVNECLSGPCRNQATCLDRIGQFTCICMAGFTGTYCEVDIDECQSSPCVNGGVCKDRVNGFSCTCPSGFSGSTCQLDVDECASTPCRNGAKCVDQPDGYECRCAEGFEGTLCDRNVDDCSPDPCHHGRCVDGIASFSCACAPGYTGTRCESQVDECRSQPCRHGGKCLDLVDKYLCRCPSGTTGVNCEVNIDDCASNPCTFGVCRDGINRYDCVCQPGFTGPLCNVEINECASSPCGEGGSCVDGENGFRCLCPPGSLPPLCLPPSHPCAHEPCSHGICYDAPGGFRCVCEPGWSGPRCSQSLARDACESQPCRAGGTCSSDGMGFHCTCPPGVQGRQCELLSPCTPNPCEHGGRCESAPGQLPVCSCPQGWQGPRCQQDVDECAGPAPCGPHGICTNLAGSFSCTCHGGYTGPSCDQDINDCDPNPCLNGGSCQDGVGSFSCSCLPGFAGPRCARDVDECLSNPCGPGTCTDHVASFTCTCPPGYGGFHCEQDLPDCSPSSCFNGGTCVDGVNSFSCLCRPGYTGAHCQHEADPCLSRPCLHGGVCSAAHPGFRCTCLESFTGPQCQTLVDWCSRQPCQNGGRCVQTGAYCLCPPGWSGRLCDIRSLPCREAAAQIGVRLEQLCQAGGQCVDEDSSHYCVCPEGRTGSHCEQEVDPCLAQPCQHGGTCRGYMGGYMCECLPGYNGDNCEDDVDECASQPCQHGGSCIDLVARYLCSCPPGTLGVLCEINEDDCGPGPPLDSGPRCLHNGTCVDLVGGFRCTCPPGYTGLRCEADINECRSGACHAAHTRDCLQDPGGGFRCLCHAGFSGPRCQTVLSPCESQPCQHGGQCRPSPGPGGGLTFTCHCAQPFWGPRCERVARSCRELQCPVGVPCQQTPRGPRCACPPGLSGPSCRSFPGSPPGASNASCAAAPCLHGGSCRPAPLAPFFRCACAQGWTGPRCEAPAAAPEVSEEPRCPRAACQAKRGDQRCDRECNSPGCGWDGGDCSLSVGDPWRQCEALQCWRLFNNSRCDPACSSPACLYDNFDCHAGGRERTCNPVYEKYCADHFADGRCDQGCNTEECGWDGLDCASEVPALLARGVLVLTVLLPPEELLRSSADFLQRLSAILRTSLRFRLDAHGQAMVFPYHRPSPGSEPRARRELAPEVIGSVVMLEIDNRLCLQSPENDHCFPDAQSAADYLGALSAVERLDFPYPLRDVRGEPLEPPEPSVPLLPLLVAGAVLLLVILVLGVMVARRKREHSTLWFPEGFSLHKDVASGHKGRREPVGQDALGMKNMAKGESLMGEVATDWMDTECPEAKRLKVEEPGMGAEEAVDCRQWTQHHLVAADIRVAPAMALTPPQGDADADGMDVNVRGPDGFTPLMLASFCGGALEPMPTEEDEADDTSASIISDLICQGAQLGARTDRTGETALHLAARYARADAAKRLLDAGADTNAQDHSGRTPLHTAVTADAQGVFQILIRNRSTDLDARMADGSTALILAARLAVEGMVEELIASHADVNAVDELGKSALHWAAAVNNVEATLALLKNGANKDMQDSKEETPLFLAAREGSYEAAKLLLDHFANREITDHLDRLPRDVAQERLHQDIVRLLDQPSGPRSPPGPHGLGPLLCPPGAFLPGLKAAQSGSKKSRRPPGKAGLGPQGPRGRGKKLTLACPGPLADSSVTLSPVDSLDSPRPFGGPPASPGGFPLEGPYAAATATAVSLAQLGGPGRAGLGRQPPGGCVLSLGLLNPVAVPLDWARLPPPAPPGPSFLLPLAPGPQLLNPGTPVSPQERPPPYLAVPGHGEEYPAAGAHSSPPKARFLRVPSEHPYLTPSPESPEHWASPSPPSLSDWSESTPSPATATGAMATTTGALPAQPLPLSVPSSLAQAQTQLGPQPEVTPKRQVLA
Sequence of Torsin-1A-interacting protein 2 (Homo sapiens) (Q8NFQ8 whole entry, looked up): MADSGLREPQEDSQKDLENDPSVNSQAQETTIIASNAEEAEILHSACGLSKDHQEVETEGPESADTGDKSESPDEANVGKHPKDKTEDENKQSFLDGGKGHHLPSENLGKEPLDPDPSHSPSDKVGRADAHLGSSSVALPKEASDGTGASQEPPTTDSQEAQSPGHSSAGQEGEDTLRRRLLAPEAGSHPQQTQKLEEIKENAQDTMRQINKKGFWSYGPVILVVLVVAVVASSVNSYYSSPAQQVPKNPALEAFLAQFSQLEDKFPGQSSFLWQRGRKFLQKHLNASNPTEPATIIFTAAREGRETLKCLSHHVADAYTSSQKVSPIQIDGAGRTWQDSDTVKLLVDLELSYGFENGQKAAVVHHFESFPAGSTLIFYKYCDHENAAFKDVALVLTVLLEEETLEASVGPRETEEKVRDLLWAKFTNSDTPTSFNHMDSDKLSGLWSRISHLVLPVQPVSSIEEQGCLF

Take `C=CCOC(=O)[C@@H]1[C@H]2C(=O)O[C@H](c3ccccc3)[C@H](c3ccccc3)N2[C@H](c2ccc(OCCOC(=O)[C@@H]3C[C@@H]4C(=O)N[C@@H](CCCCN(C)C)C(=O)N4[C@@H]3c3ccc(O)cc3)cc2)[C@@]12C(=O)Nc1ccc(I)cc12`: the composite z-score is 1.51 in [1]; 2.95 in test [5]; -0.119 in test [7]; 1.24 in test [8]; 1.11 in [9]; 0.0727 in test [10]. In addition, the z-score in test [2] is 0.767 (inactive); in test [3], -0.858 (inactive); in test [4], 1.51 (inactive); in test [6], -0.907 (inactive).

`O=C1[C@H]2C=C(Br)[C@H](C[C@@H]2c2ccccc2)[C@@]12CO2`: the composite z-score is 0.366 in test [1]; 0.328 in test [5]; -0.172 in test [7]; 1.36 in [8]; 0.412 in test [9]; -0.156 in test [10]. Further, the z-score is -0.703 (inactive) in test [2], -14.7 (active) in test [3], -0.973 (inactive) in test [4] and -0.779 (inactive) in test [6].

`C[C@@H]1ON(c2cccc(C(=O)OC(C)(C)C)c2)[C@H](c2ccc(Br)cc2)[C@H]1C(=O)N1C(=O)OC[C@H]1Cc1ccccc1`: the composite z-score in [1] was 1.54; in test [5] it was 1.5; in [7], -0.0408; in test [8] it was 0.57; in [9] it was 1.12; in test [10], -0.0039. Further, the z-score was 0.912 (inactive) in test [2], 1.38 (inactive) in [3], 0.528 (inactive) in test [4] and -0.448 (inactive) in test [6].

On to `CN1C(=O)C2C=CC(C(O)C3CCCCC3)N(Nc3ccc([N+](=O)[O-])cc3[N+](=O)[O-])C2C1=O` (stereo not given), for which the composite z-score in test [1] amounted to 1.52; in test [5], 3.24; in test [7], 0.191; in [8], 0.219; in test [9], 1.03; in test [10], 0.0624. Also, the z-score in test [2] was 0.492 (inactive); in test [3], 1.19 (inactive); in test [4], 0.68 (inactive); in [6], -0.632 (inactive).

On to `C=CCOC(=O)[C@@H]1[C@H]2C(=O)O[C@H](c3ccccc3)[C@H](c3ccccc3)N2[C@H](c2ccc(OCCOC(=O)[C@@H]3C[C@@H]4C(=O)N[C@@H](Cc5ccccc5)C(=O)N4[C@@H]3c3ccc(O)cc3)cc2)[C@@]12C(=O)Nc1ccc(I)cc12`, for which the composite z-score in test [1] is 1.55; in test [5], 2.06; in test [7] it was -0.135; in [8] it was 1.87; in [9], 1.11; in [10], -0.0828. Further, the z-score in test [2] was 0.607 (inactive); in test [3], 1.18 (inactive); in [4], 4.44 (inactive); in test [6], 1.37 (inactive).

Take `COC(=O)[C@@]1(Cc2ccc(F)cc2)[C@H]2c3cc(C(=O)N4CCCC4)n(Cc4cc(C)n(C)n4)c3C[C@H]2CN1C(=O)c1ccccc1`: the composite z-score in test [1] is 0.364; in test [5], 3.75; in test [7] it was 0.555; in test [8], -0.678; in test [9], 0.769; in test [10] it was 0.209. Further, the z-score was -0.408 (inactive) in test [2], -0.292 (inactive) in test [3], 1.2 (inactive) in test [4] and 0.234 (inactive) in test [6].

For the molecule `O=C1NC(=O)C2C1C=CC(C(O)c1cccc3ccccc13)N2Nc1ccccn1` (stereo not given), the composite z-score in [1] was 0.246; in [5], 1.37; in test [7] it was 0.127; in test [8], -0.321; in test [9], -0.198; in test [10] it was -0.0766. Besides, the z-score in test [2] was 0.143 (inactive); in [3], 1.14 (inactive); in test [4], -0.207 (inactive); in test [6] it was 0.213 (inactive).

Consider `CCCC[C@H]1OB(O)C[C@H]2C1=C(COc1ccccc1)C[C@H]1C(=O)N(C)C(=O)[C@H]12`, for which the composite z-score in test [1] was -0.0361; in test [5], 0.265; in test [7], 0.0784; in test [8], 0.231; in test [9], 0.187; in test [10] it was -0.0714. For the same molecule, the z-score is -0.454 (inactive) in [2], -1.03 (inactive) in [3], -0.861 (inactive) in test [4] and -0.632 (inactive) in test [6].

On to `CCN(CC)c1ccc(N2CC=CC34O[C@@H]5/C=C\CCCOC(=O)C5[C@H]3C(=O)N(CCO)[C@@H]4C2=O)cc1` (stereo not given in full), for which the composite z-score was 0.0226 in [1]; 1.3 in [5]; -0.253 in test [7]; -0.715 in test [8]; -0.162 in test [9]; -0.286 in test [10]. For the same molecule, the z-score in test [2] is 0.0765 (inactive); in test [3], -1.11 (inactive); in test [4], 0.0541 (inactive); in [6] it was 0.557 (inactive).

On to `O=C(NCc1ccc(F)cc1)[C@H]1C[C@H]2C(=O)N[C@@H](Cc3ccccc3)C(=O)N2[C@H]1c1ccc(O)cc1`, for which the composite z-score is 0.53 in test [1]; 2.34 in test [5]; -0.118 in [7]; 0.223 in test [8]; -0.75 in [9]; -0.268 in test [10]. Besides, the z-score in [2] was 0.839 (inactive); in [3], 0.247 (inactive); in test [4], 2.14 (inactive); in [6] it was 0.675 (inactive).

For the molecule `[N-]=[N+]=NCc1ccccc1[C@@H]1OC(c2ccc(OCCCO)cc2)=N[C@]1(CCS(=O)(=O)c1ccccc1)C(=O)NCc1ccccc1`, the composite z-score in test [1] came out at 1.55; in test [5] it was 3.25; in test [7], 0.468; in test [8] it was 1.81; in test [9] it was 1.09; in test [10], 0.198. Moreover, the z-score is 0.182 (inactive) in test [2], 1.18 (inactive) in [3], 3.49 (inactive) in test [4] and -0.382 (inactive) in test [6].

Regarding `NC(=O)[C@@H]1[C@H]2C(=O)O[C@H](c3ccccc3)[C@H](c3ccccc3)N2[C@H](c2ccc(O)cc2)[C@@]12C(=O)Nc1ccc(C#CC3(O)CCCCCC3)cc12`, the composite z-score was 0.454 in [1]; 2.14 in test [5]; -0.072 in test [7]; -0.6 in test [8]; -0.395 in test [9]; -0.178 in test [10]. Also, the z-score in [2] is 0.505 (inactive); in test [3], -0.133 (inactive); in test [4], 0.639 (inactive); in [6], -0.441 (inactive).

Take `C=CCC(OC(C)=O)[C@@H]1[C@@H](N(Cc2cccc3ccccc23)C(=O)c2ccc(-c3ccccc3)cc2)c2cc(OCCCO)ccc2N1C(=O)Cc1ccc(OC)cc1` (stereo not given in full): the composite z-score is 0.341 in test [1]; 0.792 in [5]; -0.0491 in [7]; 0.0231 in test [8]; 0.0343 in [9]; -0.0415 in test [10]. Besides, the z-score in [2] is -0.715 (inactive); in test [3], -0.445 (inactive); in [4], -1.03 (inactive); in [6], 0.457 (inactive).

Turning to `CN1C(=O)C2C=CC(C(O)Cc3ccccc3)N(Nc3ccccc3)C2C1=O` (stereo not given), the composite z-score in test [1] is 0.0459; in test [5], 3.43; in test [7] it was 0.126; in test [8], 0.129; in test [9], 0.297; in test [10], -0.071. Besides, the z-score in test [2] is 0.398 (inactive); in test [3] it was 0.0113 (inactive); in [4], -0.0322 (inactive); in test [6] it was -1.05 (inactive).
